Screens from PubChem BioAssay.
Only some compounds are listed: those with a hit (about 12% of all), similar ones and a draw of the others.
Cycloheximide cs: counter-screen hit for Shiga toxin inhibitors, cycloheximide. AID 2314. 12% of 300,000 active. cell reporter, cycloheximide protein synthesis inhibition counterscreen. max response, %; in the data active = max response mostly above about 13%, no sharp cut-off; inactive = mostly below about 14%; note: read at 38.3 µM for the half of the compounds with a filed dose; 0% is about no effect
Sm TGR inh: inhibitors of Schistosoma mansoni thioredoxin glutathione reductase; 3% of 360,000 active; Q962Y6; AID 485364; Potency, µM (titrated, usually from 114 µM), inactives show at the top dose activity change, negative = inhibition, usual class: inhibitors; purified TGR, DTNB reduction, TNB absorbance 405 nm; active = well fitted inhibition curve with a large enough effect; inconclusive = small, poorly fitted or top-dose-only effect; inactive = no such curve, though single readings can be large or run the other way; note: potency is the fitted concentration of half-maximal effect; % is set by controls: 0 for no effect and ±100 for the full control effect; nearly all actives have a fitted effect of over 60% in size
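TGR 20 nM + NADPH 100 uM (dispensed conc.), cpd preinc 15 min RT; start with NADPH (500 uM addition) then DTNB (15 mM addition). Kinetic TNB absorbance, 405 nm filter. Four-parameter Hill fit across titration.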
FMDV inh: foot and mouth disease virus antiviral activity; FMDV antiviral cell-based qHTS; Potency, µM (series often up to 57.9 µM), without a hit: at the highest dose activity change, negative = inhibition, hits mostly inhibitors; 1.2% of 410,000 active; calls by dose curve; tested in HEK293T cells; note: read-out not given here; potency is the fitted concentration of half-maximal effect; % is set by controls: 0 for no effect and ±100 for the full control effect; nearly all actives have a fitted effect of over 45% in size
Shiga toxin inh: blocks Shiga toxin action in Vero cells | AID 2315 | 9.2% of 290,000 active | Vero cells, Shiga toxin protein synthesis inhibition reporter | inhibition, % at 38.7 µM; in the data active = inhibition mostly above about 28%, no sharp cut-off; inactive = mostly below about 43%; note: 0% is about no effect
An asterisk follows results filed as active; ! = not confirmed by another sample.

`Fc1ccc(CNc2nc3ccc(Cl)cc3n3nnnc23)cc1` gave Sm TGR inh -8.4% and FMDV inh -3.0%.
`CCc1c(C)sc2c1CCN(C(=O)Nc1ccccc1Cl)C2c1ccc(OC)cc1` (configuration not stated) gave Sm TGR inh 4.9% and FMDV inh -16.9%.
`Cc1ccc(Cn2c(=O)c3c(nc4n3CCN4c3cc(C)cc(C)c3)n(C)c2=O)cc1` gave Sm TGR inh 2.7% and FMDV inh 21.8%.
CCOc1ccc(C(=O)N2CCCC(c3nc(-c4cccs4)no3)C2)cc1 (configuration not stated) was read as Cycloheximide cs 27.7*, Sm TGR inh -0.5%, FMDV inh -23.9% and Shiga toxin inh 33.2*.
For CCN(CC)c1ccc(NC(=O)c2cnn(-c3ccccc3)c2-n2cccc2)c(C)c1 the results were Sm TGR inh 1.1% and FMDV inh inconclusive.
Screening COc1ccc(-c2ccc(NS(=O)(=O)c3ccc(OC)c(OC)c3)cc2)nn1 returned Sm TGR inh 6.7% and FMDV inh 23.5%.
For COc1cc(NC(=S)Nc2cccnc2)cc(OC)c1 the results were Cycloheximide cs 8.5, Sm TGR inh 44.7µM*, FMDV inh -7.6% and Shiga toxin inh 4.4.
Cc1cccc(S(=O)(=O)N2CCCc3ccccc32)c1 was read as Cycloheximide cs 11.2, Sm TGR inh 38.2%, FMDV inh 11.4% and Shiga toxin inh -6.8.
`COc1cc(/C=C2/C(=N)N3N=C(C(C)C)SC3=NC2=O)ccc1OS(=O)(=O)c1ccccc1` gave Cycloheximide cs 8.7*, Sm TGR inh -18.0%, FMDV inh -5.1% and Shiga toxin inh 49.3.
For Cc1ccc(S(=O)(=O)c2nc(C)oc2N2CCOCC2)cc1 the results were Cycloheximide cs -2.3, Sm TGR inh -5.1%, FMDV inh 12.9% and Shiga toxin inh 11.9.
O=C(N/N=C\c1cccnc1)c1ccc(Br)s1 was read as Cycloheximide cs 33.7*, Sm TGR inh 3.4%, FMDV inh 47.5% and Shiga toxin inh 59.6.
CCn1cnc2cc(NCc3ccc(OC)cc3)ccc21 was read as Cycloheximide cs 27.5, Sm TGR inh 7.0%, FMDV inh 20.9% and Shiga toxin inh 45.5.
Screening COc1ccc(NC(=O)c2ncoc2-c2ccco2)cc1Cl returned Sm TGR inh -6.0% and FMDV inh -7.0%.
`CCOC(=O)CCCNC(=O)CCNC(=O)c1ccc(OC(C)C)cc1` gave Cycloheximide cs 16.5*, Sm TGR inh 8.8%, FMDV inh 31.1% and Shiga toxin inh 54.4*.
O=C(NCCC1=CCCCC1)C1CCN(C(=O)N2CCOc3ccccc32)CC1 was read as Sm TGR inh -0.3% and FMDV inh -15.5%.
Screening Cc1ccccc1NC(=O)c1ccc2ccccc2c1 returned Cycloheximide cs 29.9*, Sm TGR inh 14.8%, FMDV inh 18.3% and Shiga toxin inh 92.1*.
For C/C(CCc1oc2c(Br)cc(Br)cc2c1-c1ccc(C)o1)=N\O the results were Cycloheximide cs -1.9, Sm TGR inh 15.8µM* and Shiga toxin inh -1.9.
For O=Cc1ccc(O)c(O)c1 the results were Cycloheximide cs -3.7, Sm TGR inh 10.6%, FMDV inh -23.2% and Shiga toxin inh -14.6.
O=C1CC(=O)Nc2ccccc2N1 was read as FMDV inh 0.0%.
CCOc1ccc(/C=N/O)cc1 was read as Cycloheximide cs -3.5, Sm TGR inh -0.5%, FMDV inh 16.6% and Shiga toxin inh -12.8.
Screening CCOc1ccc(N(CC(=O)NCc2ccccc2OC)S(C)(=O)=O)cc1 returned Cycloheximide cs 42.6*, Sm TGR inh 5.0%, FMDV inh 65.7% and Shiga toxin inh 91.7*.
`CCN(CC)S(=O)(=O)c1cccc(NC(=O)/C=C/c2cccc([N+](=O)[O-])c2)c1` gave Cycloheximide cs -1.8, Sm TGR inh 2.9%, FMDV inh 17.8µM* and Shiga toxin inh 9.9.
Screening CC(C)(C)C(=O)CC(=O)Nc1ccc(Cl)c(N)c1 returned Cycloheximide cs 46.8*, Sm TGR inh 0.1% and Shiga toxin inh 167.3*.
For COc1cccc(-c2cc(C(=O)Nc3cc(C)on3)no2)c1 the results were Cycloheximide cs 14.5, Sm TGR inh -22.9%, FMDV inh 27.9% and Shiga toxin inh 19.4.
For CC(=O)O/N=C1\C(=O)N(Cc2ccc(C)cc2)c2ccccc21 the results were Cycloheximide cs 6.6, Sm TGR inh 15.8µM*, FMDV inh -17.6% and Shiga toxin inh 16.4.
COCC(C)NCc1cc2ccc(OC)cc2nc1N1CCN(c2ccc(F)cc2)CC1 (configuration not stated) was read as FMDV inh -23.2%.
Screening O=C(NCCc1ccccc1)c1ccc(CS(=O)Cc2ccc(Cl)cc2)o1 (configuration not stated) returned Cycloheximide cs 3.7, Sm TGR inh 35.5µM*!, FMDV inh -11.9% and Shiga toxin inh 24.7.
For COc1ccccc1CNc1ncncc1-c1ccccc1OC the results were FMDV inh -2.7%.
`COc1ccc(Cn2c(CO)cnc2SCC(=O)NCc2ccco2)cc1` gave Sm TGR inh -0.5% and FMDV inh 6.8%.
Screening Cc1ccc(-c2nsc(NC(=O)c3oc4cc(C)c(Cl)cc4c3C)n2)cc1 returned Sm TGR inh 3.7% and FMDV inh -16.6%.
Screening OC(CN1c2ccccc2Sc2ccccc21)Cn1nnc2ccccc21 (configuration not stated) returned Cycloheximide cs 15.7*, Sm TGR inh 8.0%, FMDV inh inconclusive and Shiga toxin inh 17.9.
COC(=O)Nc1ccc(S(=O)(=O)N2CCCc3ccccc32)cc1 was read as Cycloheximide cs 18.2*, Sm TGR inh 0.6%, FMDV inh -8.1% and Shiga toxin inh 40.6*.
`Cc1cc(C)c(NC(=O)Cn2c(=O)n(CCC(C)C)c(=O)c3cccnc32)c(C)c1` gave Sm TGR inh -5.3% and FMDV inh -24.1%.
Screening CC(C)(C)C(=O)Nc1nnc(Cc2ccccc2)s1 returned Cycloheximide cs 18.0, Sm TGR inh -20.2%, FMDV inh 21.5% and Shiga toxin inh 2.8.
For COc1ccc(/C=N/NC(=O)CSc2ccccc2)cc1OC the results were Cycloheximide cs 14.3*, Sm TGR inh 7.7%, FMDV inh -10.1% and Shiga toxin inh 12.7.
COc1ccccc1/C=N/NC(=O)CSc1cc(C)nc2ccccc12 was read as Cycloheximide cs 7.0, Sm TGR inh 11.4%, FMDV inh -27.1% and Shiga toxin inh -2.9.
CCOCCCNC(=O)NC(C)c1c(-n2cccc2)sc2c1CCN(CC)C2 (configuration not stated) was read as Sm TGR inh inconclusive and FMDV inh 12.0%.
`O=C(Cc1ccc(Cl)cc1)Nc1ncccn1` gave Cycloheximide cs -2.1, Sm TGR inh -0.4%, FMDV inh 2.1% and Shiga toxin inh -1.9.
